# CHRM1 antagonist – human M1 muscarinic receptor antagonists, primary screen, CHO-K1 cells, Fluo-8 calcium fluorescence, 1536-well | Muscarinic acetylcholine receptor M1 (Homo sapiens), P11229 | CHO-K1 hM1, ACh EC80 antagonist | inhibition, % at 3 µM | actives 1.3% (n = 360,000) | AID 588852, 2011;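 active = percent inhibition above its own plate's cutoff, namely the mean of that plate's compound wells plus 3 SD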;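 note: peak over basal fluorescence ratio during 140 s after agonist addition; 0% = ACh EC80 plus DMSO and 100% = DMSO alone without agonist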
# Target sequence (P11229 whole entry, looked up): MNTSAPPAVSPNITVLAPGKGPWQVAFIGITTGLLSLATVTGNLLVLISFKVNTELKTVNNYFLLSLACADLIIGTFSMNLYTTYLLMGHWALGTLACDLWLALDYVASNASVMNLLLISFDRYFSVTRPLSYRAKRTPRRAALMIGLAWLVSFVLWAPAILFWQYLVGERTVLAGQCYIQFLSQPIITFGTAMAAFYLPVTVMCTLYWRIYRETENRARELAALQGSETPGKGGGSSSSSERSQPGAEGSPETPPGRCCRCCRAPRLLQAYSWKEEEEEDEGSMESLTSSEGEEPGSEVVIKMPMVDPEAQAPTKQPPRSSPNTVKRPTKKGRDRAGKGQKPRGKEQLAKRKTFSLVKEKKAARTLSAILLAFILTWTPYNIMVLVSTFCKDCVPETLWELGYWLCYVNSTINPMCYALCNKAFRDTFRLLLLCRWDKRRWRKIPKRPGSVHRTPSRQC
# CHO-K1 Ca antag – nonselective inhibitor or artifact in parental CHO-K1 cells. ATP-induced calcium, Fluo-8 fluorescence. inhibition, % at 3 µM. actives 0.6% (n = 360,000);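 active = inhibition above a per-plate cutoff, the plate's mean sample inhibition plus 3 SD, cut at about 24% in these data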;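 note: 0% = DMSO plus EC80 ATP and 100% = DMSO alone without ATP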
# M1 ag – human M1 muscarinic receptor agonists, primary screen, Fluo-8 calcium fluorescence, CHO-K1 cells, HTS; AID 588814, 2011; actives 0.33% (n = 360,000); CHO-K1 hM1, agonist mode; 0% DMSO, 100% acetylcholine EC100; activation, % at 3 µM;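 active = activation above the run's mean compound activation plus 3 SD, cut at about 16% in these data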;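 note: peak over basal fluorescence ratio within a 140 s kinetic read after compound addition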
# M1 PAM parental – nonselective calcium activators in parental CHO-K1 cells, primary screen, counter-screen for M1 PAM project, cell-based, Fluo-8 calcium fluorescence, full deck, 1536-well; ATP EC20; 0% at ATP EC20, 100% at ATP max; activation, % at 3 µM; actives 0.02% (n = 360,000); AID 602247, 2012;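 active = activation above the run cutoff, the mean activation of all test compounds plus 3 SD, cut at about 40% in these data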;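 note: peak over basal fluorescence ratio in a 140 s read after ATP addition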
# M1 PAM – human M1 muscarinic receptor positive allosteric modulators, primary screen, CHO-K1 cells, Fluo-8 calcium fluorescence, 1536-well; Muscarinic acetylcholine receptor M1 (Homo sapiens), P11229; CHO-K1 hM1, ACh EC20; 0% = ACh EC20, 100% = maximal ACh; activation, % at 3 µM; actives 0.088% (n = 360,000); AID 588819, 2011; in the data active = activation above about 19%, passing the limit was not always enough
# M1 ag parental – counter-screen for M1 agonists: effect in parental CHO-K1 cells; Fluo-8 calcium fluorescence; scaled to maximal ATP response, vehicle zero; activation, % at 3 µM; actives 0.48% (n = 360,000); in the data active = activation above about 15%;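 note: untransfected CHO-K1 host cells lacking M1 receptor as counterscreen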
# Starred values were filed as active, the others as inactive; / = no result given. Compounds with a hit are over-represented: about 2.4% of the library has one in this group of screens.
SMILES,CHRM1 antagonist,CHO-K1 Ca antag,M1 ag,M1 PAM parental,M1 PAM,M1 ag parental
COCCNC(=O)c1ccc(N2CC3CC(C2)c2cccc(=O)n2C3)c(NC(=O)c2ccccc2Br)c1 (stereo not drawn),-8.2,4.4,22.4*,0.5,3.4,0.2
Cc1cc(C)n2nc(S(=O)(=O)N(CC(C)C)CC(C)C)nc2n1,6.4,25.5*,-4.2,-8.5,-5.5,-0.2
Cc1[nH]c(C)c(S(=O)(=O)NCCc2ccccc2)c1C(=O)N1CCCCC1,1.1,-12.0,-2.5,-3.2,1.8,0.3
CCn1c(SCC(=O)N/N=C/c2ccc(C)o2)nnc1-c1ccccc1,7.5,28.3*,-5.0,-7.1,-6.4,-0.7
CCOC(=O)C1CCN(c2ncnc3nc[nH]c23)CC1,-15.9,13.9,0.1,9.2,10.1,-0.3
COc1cc2cc(CCCOC(=O)c3ccc4c(c3)OCO4)oc(=O)c2cc1OC,-0.2,-12.2,-10.4,7.9,5.7,0.7
Cc1ccc(NC(=O)CCC(=O)c2cccs2)c(Br)c1,-1.2,-0.8,-6.1,-0.2,2.2,-0.1
COC(=O)[C@H]1C[C@@]2(O)CN(S(=O)(=O)c3ccc(C)cc3)C[C@@]2(OC(=O)Nc2cccs2)C[C@H]1C(=O)OC,-2.0,-4.3,-2.7,12.9,1.9,0.3
CC(=O)N1C[C@H]2CON(C)[C@H]2C[C@H]1c1ccc(-c2ccccc2)cc1,-18.5,-8.8,-1.1,18.4,9.0,0.9
Cc1c(C(=O)NC2CCS(=O)(=O)C2)oc2ccccc12 (stereo not drawn),2.3,3.8,-2.7,-10.7,3.2,0.4
CC(C)(C)c1ccccc1OCCN1CCCC1,42.6*,-1.6,-8.8,24.4,-21.7,2.3
CCn1cc(S(=O)(=O)CC(=O)Nc2cccc(C)c2)c2ccccc21,-11.5,-6.7,1.3,18.5,7.8,1.9
Cc1ccccc1Nc1nnc(SCc2cc([N+](=O)[O-])cc3c2OCOC3)s1,41.2*,2.9,-8.4,7.0,-21.5,2.7
COC(=O)c1ccc(CN2CCN(Cc3ccccc3)C(CCO)C2)cc1 (stereo not drawn),-9.0,-3.2,-9.7,16.9,-0.8,0.5
CCOc1cc(CNCCc2ccc(S(N)(=O)=O)cc2)cc(Cl)c1OCc1ccccc1,32.3,-13.9,6.7,0.4,-18.7,21.4*
CC(Oc1ccc(F)cc1F)C(=O)NNC(=S)NCC1CCCO1 (stereo not drawn),-12.7,-2.8,-1.9,19.7,8.8,0.4
Cc1ccn2c(=O)c(NC(=O)c3cccs3)c(C)nc2c1,-26.6,-6.0,3.4,5.4,28.9*,3.2
COc1ccc(C(CNC(=O)Cc2ccc(-c3ccccc3)cc2)N(C)C)cc1 (stereo not drawn),42.4*,-7.2,-10.9,3.2,-29.2,3.0
CCN(CC)CCNC(=O)CNC(=O)c1nn(-c2ccc(OC)cc2)c(=O)c2ccccc12,-18.9,-14.0,-10.7,-4.3,13.1,1.7
Nn1c(COc2cccc(Cl)c2)nc2ccccc2c1=O,6.5,1.7,-6.0,11.5,-3.0,25.3*
O=[N+]([O-])/C=C/c1cn(Cc2ccc(F)cc2)c2ccccc12,32.9*,8.3,-3.2,5.4,14.7,0.8
Cc1nn(C)c(C)c1N1C(=O)c2cccc3c(Br)ccc(c23)C1=O,6.4,2.4,-1.2,-0.5,-1.4,2.9
Nc1nonc1-n1nnc(C(=O)N/N=C/c2ccoc2)c1-c1ccccc1,-0.9,-9.6,16.1*,12.5,4.5,5.7
COc1ccc(NC(=O)CCNC(=O)C2CCN(S(=O)(=O)c3ccc(OC)cc3)CC2)cc1,-5.0,-4.9,-0.9,1.2,6.7,0.6
CC1CCC(NS(=O)(=O)c2ccc(N3CCCC3=O)cc2)CC1 (stereo not drawn),45.8*,22.6,6.3,-23.7,-20.6,19.5*
SMILES,CHRM1 antagonist,CHO-K1 Ca antag,M1 ag,M1 PAM parental,M1 PAM,M1 ag parental
CC(=O)c1ccc2c(c1)N(C)c1ccccc1S2,-14.3,19.5,-2.3,4.0,10.5,-0.4
O=C(Nc1ccc(N2CCN(c3ccc(C(F)(F)F)cn3)CC2)nc1)c1cccs1,-1.0,13.4,-0.5,-27.3,-0.4,-0.3
CCN1C(=O)[C@H]2[C@H]3CN=C(SCc4ccc(OC)cc4)N3[C@@](CC)(C(=O)OC)[C@H]2C1=O,-10.9,-3.5,-1.7,14.3,4.4,0.5
Cc1ccc(C=Nc2cc([N+](=O)[O-])ccc2C)s1,3.3,23.9*,-5.3,-14.7,1.6,-0.2
Cc1cc2c3c([nH]c2cc1S(=O)(=O)NCc1ccc(CN2CCCCCC2)o1)CCCC3=O,84.6*,-10.8,-4.6,7.3,-21.0,-0.8
CCOCCCNS(=O)(=O)c1cc2[nH]c3c(c2cc1C)C(=O)CC(C)(C)C3,-2.8,-14.7,-6.0,12.4,3.6,3.7
O=C1CC(N2CCN(C/C=C/c3ccccc3)CC2)C(=O)N1CCc1ccccc1 (stereo not drawn),8.8,-2.3,-3.2,0.0,-25.2,15.6*
COc1ccc2nc(NC(=O)CN3CCOCC3)sc2c1,10.2,25.7*,-1.9,-6.8,-11.9,-0.2
Cc1ccc(C)c(S(=O)(=O)N2CCCC2CNC(=O)C(=O)NCCc2ccccc2)c1 (stereo not drawn),30.9*,8.8,-0.5,8.4,-11.6,10.3
CCOc1ccc(NC(=S)NC(=O)/C=C/c2ccc(Br)cc2)c([N+](=O)[O-])c1,37.5*,-23.0,-3.1,27.4,-5.5,0.4
O=S(=O)(c1ccc(N2CCCCCC2)nc1)N1CCCC1,69.7*,3.7,-13.4,12.9,-33.4,0.7
Cc1ccc(OCc2cn3cccnc3n2)cc1,0.4,67.0*,-4.6,-4.0,1.4,95.3*
Cc1cc(F)ccc1S(=O)(=O)N1CCCOC1CNC(=O)C(=O)NCc1cccnc1 (stereo not drawn),5.9,-7.6,-1.0,7.2,-3.0,0.7
COc1cc(/C=C2\SC(=S)N(c3cccnc3)C2=O)ccc1O,4.5,1.7,13.0,6.6,0.7,18.1*
CCCCCCn1c(=O)n2n(c1=O)[C@@H]1CN(S(=O)(=O)c3ccc(C)cc3)C[C@]1(O)[C@@H](OC(=O)NCc1ccco1)C2,-2.1,-3.1,-7.6,-6.5,-1.4,0.2
CCN(CC)CCOC(=O)C(Cc1cccc2ccccc12)CC1CCCO1 (stereo not drawn),45.4*,-0.8,-9.4,-8.0,-25.0,0.9
COc1ccc2c(c1)CCN(C(=O)CCl)C2C1C(=O)CCCC1=O (stereo not drawn),13.5,12.6,25.4*,-12.2,-18.1,-0.2
CN(Cc1ccccc1)C(=O)CN1CCN(C(c2ccccc2)c2ccccc2)CC1,85.6*,-6.0,0.7,12.3,-20.1,0.6

# Source: PubChem BioAssay (The Scripps Research Institute Molecular Screening Center)
